{"source": "PubChem BioAssay AID1159580", "about": "(chemical genetic matrix, 2015)", "assay": "chemical genetic growth profiling, strain panel (AID 1159580);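 further: tested at 20 µM; growth read once vehicle control cultures reached saturation at 30 °C; 1 = growth at the plate median or of vehicle wells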", "conditions": "growth OD", "note": "In all, about 5,500 compounds went through this assay and about 2,000 (36%) were called active. Another 18% or so got no clear call; they are omitted. The list shows a part of the results. Unmarked numbers belong to inactive results. No stated cut-off is given here; in the data, active means normalized growth mostly below about 0.91 (no sharp cut-off); inconclusive means no clear call, values can overlap the other calls; inactive means mostly above about 0.92."}
{"compound": "CC1=C2CCC3C(CC[C@]4(C)C(=O)CCC34)[C@@]2(C)CCC1=O", "note": "(some centres not stated)", "values": [{"measurement": "normalized growth", "setting": "S. cerevisiae deletion strains, locus YJR075W, strain HOC1, stronger effect = lower value", "result": 0.968}, {"measurement": "normalized growth", "setting": "S. cerevisiae deletion strains, locus YKL009W, strain mrt4, stronger effect = lower value", "result": 0.948}, {"measurement": "normalized growth", "setting": "S. cerevisiae deletion strains, locus YKL068W, stronger effect = lower value", "result": 0.985}, {"measurement": "normalized growth", "setting": "S. cerevisiae deletion strains, locus YKL085W, strain MDH1 (second series), stronger effect = lower value", "result": 0.983}, {"measurement": "normalized growth", "setting": "S. cerevisiae deletion strains, locus YKL085W, strain MDH1, stronger effect = lower value", "result": 0.983}, {"measurement": "normalized growth", "setting": "S. cerevisiae deletion strains, locus YKL160W, strain elf1, stronger effect = lower value", "result": 0.936}, {"measurement": "normalized growth", "setting": "S. cerevisiae deletion strains, locus YKL190W, strain CNB1, stronger effect = lower value", "result": 0.98}, {"measurement": "normalized growth", "setting": "S. cerevisiae deletion strains, locus YKR001C, strain vps1, stronger effect = lower value", "result": 0.9}, {"measurement": "normalized growth", "setting": "S. cerevisiae deletion strains, locus YKR026C, strain gcn3, stronger effect = lower value", "result": 0.998}, {"measurement": "normalized growth", "setting": "S. cerevisiae deletion strains, locus YKR091W, strain srl3, stronger effect = lower value", "result": 0.985}, {"measurement": "normalized growth", "setting": "S. cerevisiae deletion strains, locus YLL001W, strain dnm1, stronger effect = lower value", "result": 0.937}, {"measurement": "normalized growth", "setting": "S. cerevisiae deletion strains, locus YLL026W, stronger effect = lower value", "result": 0.994}, {"measurement": "normalized growth", "setting": "S. cerevisiae deletion strains, locus YLL041C, strain sdh2, stronger effect = lower value", "result": 0.984}, {"measurement": "normalized growth", "setting": "S. cerevisiae deletion strains, locus YLR027C, strain aat2, stronger effect = lower value", "result": 0.948}, {"measurement": "normalized growth", "setting": "S. cerevisiae deletion strains, locus YLR039C, strain RIC1, stronger effect = lower value", "result": "0.587 (active)"}, {"measurement": "normalized growth", "setting": "S. cerevisiae deletion strains, locus YLR058C, strain SHM2, stronger effect = lower value", "result": 0.976}, {"measurement": "normalized growth", "setting": "S. cerevisiae deletion strains, locus YLR102C, strain apc9, stronger effect = lower value", "result": 0.977}, {"measurement": "normalized growth", "setting": "S. cerevisiae deletion strains, locus YLR113W, strain HOG1, stronger effect = lower value", "result": 0.974}, {"measurement": "normalized growth", "setting": "S. cerevisiae deletion strains, locus YLR221C, strain rsa3, stronger effect = lower value", "result": 0.994}, {"measurement": "normalized growth", "setting": "S. cerevisiae deletion strains, locus YLR258W, strain gsy2, stronger effect = lower value", "result": 0.959}, {"measurement": "normalized growth", "setting": "S. cerevisiae deletion strains, locus YLR262C, strain YPT6 (second series), stronger effect = lower value", "result": "0.655 (active)"}, {"measurement": "normalized growth", "setting": "S. cerevisiae deletion strains, locus YLR262C, strain YPT6, stronger effect = lower value", "result": 0.613}, {"measurement": "normalized growth", "setting": "S. cerevisiae deletion strains, locus YLR268W, strain sec22, stronger effect = lower value", "result": 1.02}, {"measurement": "normalized growth", "setting": "S. cerevisiae deletion strains, locus YLR320W, strain mms22, stronger effect = lower value", "result": 0.94}, {"measurement": "normalized growth", "setting": "S. cerevisiae deletion strains, locus YLR330W, strain CHS5, stronger effect = lower value", "result": 0.982}, {"measurement": "normalized growth", "setting": "S. cerevisiae deletion strains, locus YLR342W, strain FKS1 (second series), stronger effect = lower value", "result": 0.811}, {"measurement": "normalized growth", "setting": "S. cerevisiae deletion strains, locus YLR342W, strain FKS1, stronger effect = lower value", "result": 0.951}, {"measurement": "normalized growth", "setting": "S. cerevisiae deletion strains, locus YLR357W, strain rsc2, stronger effect = lower value", "result": 1.01}, {"measurement": "normalized growth", "setting": "S. cerevisiae deletion strains, locus YLR370C, strain arc18, stronger effect = lower value", "result": 0.986}, {"measurement": "normalized growth", "setting": "S. cerevisiae deletion strains, locus YLR371W, strain rom2, stronger effect = lower value", "result": 0.983}, {"measurement": "normalized growth", "setting": "S. cerevisiae deletion strains, locus YLR384C, strain iki3, stronger effect = lower value", "result": 0.983}, {"measurement": "normalized growth", "setting": "S. cerevisiae deletion strains, locus YLR418C, strain cdc73, stronger effect = lower value", "result": "0.771 (active)"}, {"measurement": "normalized growth", "setting": "S. cerevisiae deletion strains, locus YML016C, strain PPZ1, stronger effect = lower value", "result": 0.965}, {"measurement": "normalized growth", "setting": "S. cerevisiae deletion strains, locus YML032C, strain rad52, stronger effect = lower value", "result": 0.966}, {"measurement": "normalized growth", "setting": "S. cerevisiae deletion strains, locus YML120C, strain ndi1, stronger effect = lower value", "result": 0.955}, {"measurement": "normalized growth", "setting": "S. cerevisiae deletion strains, locus YML124C, strain tub3, stronger effect = lower value", "result": 0.969}, {"measurement": "normalized growth", "setting": "S. cerevisiae deletion strains, locus YMR058W, strain fet3, stronger effect = lower value", "result": 0.976}, {"measurement": "normalized growth", "setting": "S. cerevisiae deletion strains, locus YMR078C, strain ctf18, stronger effect = lower value", "result": 0.953}, {"measurement": "normalized growth", "setting": "S. cerevisiae deletion strains, locus YMR125W, strain sto1, stronger effect = lower value", "result": 0.993}, {"measurement": "normalized growth", "setting": "S. cerevisiae deletion strains, locus YMR129W, stronger effect = lower value", "result": 0.993}, {"measurement": "normalized growth", "setting": "S. cerevisiae deletion strains, locus YMR205C, strain PFK2, stronger effect = lower value", "result": 0.9}, {"measurement": "normalized growth", "setting": "S. cerevisiae deletion strains, locus YMR223W, strain ubp8, stronger effect = lower value", "result": "0.9 (active)"}, {"measurement": "normalized growth", "setting": "S. cerevisiae deletion strains, locus YMR231W, strain pep5, stronger effect = lower value", "result": 0.976}, {"measurement": "normalized growth", "setting": "S. cerevisiae deletion strains, locus YMR263W, strain SAP30, stronger effect = lower value", "result": 0.971}, {"measurement": "normalized growth", "setting": "S. cerevisiae deletion strains, locus YMR307W, strain GAS1, stronger effect = lower value", "result": 0.759}, {"measurement": "normalized growth", "setting": "S. cerevisiae deletion strains, locus YNL067W, strain RPL9B, stronger effect = lower value", "result": 0.987}, {"measurement": "normalized growth", "setting": "S. cerevisiae deletion strains, locus YNL071W, strain lat1, stronger effect = lower value", "result": "0.863 (active)"}, {"measurement": "normalized growth", "setting": "S. cerevisiae deletion strains, locus YNL128W, strain TEP1, stronger effect = lower value", "result": 0.99}, {"measurement": "normalized growth", "setting": "S. cerevisiae deletion strains, locus YNL153C, strain GIM3, stronger effect = lower value", "result": 0.99}, {"measurement": "normalized growth", "setting": "S. cerevisiae deletion strains, locus YNL183C, strain NPR1, stronger effect = lower value", "result": 0.839}, {"measurement": "normalized growth", "setting": "S. cerevisiae deletion strains, locus YNL209W, strain ssb2, stronger effect = lower value", "result": 0.962}, {"measurement": "normalized growth", "setting": "S. cerevisiae deletion strains, locus YNL233W, strain BNI4, stronger effect = lower value", "result": 0.962}, {"measurement": "normalized growth", "setting": "S. cerevisiae deletion strains, locus YNL248C, strain rpa49, stronger effect = lower value", "result": 1.01}, {"measurement": "normalized growth", "setting": "S. cerevisiae deletion strains, locus YNL250W, strain rad50, stronger effect = lower value", "result": 0.951}, {"measurement": "normalized growth", "setting": "S. cerevisiae deletion strains, locus YNL271C, strain bni1, stronger effect = lower value", "result": 0.957}, {"measurement": "normalized growth", "setting": "S. cerevisiae deletion strains, locus YNL298W, strain CLA4, stronger effect = lower value", "result": 0.929}, {"measurement": "normalized growth", "setting": "S. cerevisiae deletion strains, locus YNL307C, strain MCK1, stronger effect = lower value", "result": "0.695 (active)"}, {"measurement": "normalized growth", "setting": "S. cerevisiae deletion strains, locus YNL322C, strain KRE1 (second series), stronger effect = lower value", "result": 0.986}, {"measurement": "normalized growth", "setting": "S. cerevisiae deletion strains, locus YNL322C, strain KRE1, stronger effect = lower value", "result": 0.983}, {"measurement": "normalized growth", "setting": "S. cerevisiae deletion strains, locus YNR049C, strain mso1, stronger effect = lower value", "result": 0.997}, {"measurement": "normalized growth", "setting": "S. cerevisiae deletion strains, locus YNR052C, strain pop2, stronger effect = lower value", "result": "0.89 (active)"}, {"measurement": "normalized growth", "setting": "S. cerevisiae deletion strains, locus YOL006C, strain TOP1, stronger effect = lower value", "result": 0.729}, {"measurement": "normalized growth", "setting": "S. cerevisiae deletion strains, locus YOL012C, strain htz1", "result": 1.08}, {"measurement": "normalized growth", "setting": "S. cerevisiae deletion strains, locus YOL147C, strain pex11, stronger effect = lower value", "result": 0.959}, {"measurement": "normalized growth", "setting": "S. cerevisiae deletion strains, locus YOR001W, strain rrp6, stronger effect = lower value", "result": 1.01}, {"measurement": "normalized growth", "setting": "S. cerevisiae deletion strains, locus YOR061W, strain CKA2, stronger effect = lower value", "result": 0.979}, {"measurement": "normalized growth", "setting": "S. cerevisiae deletion strains, locus YOR069W, strain VPS5, stronger effect = lower value", "result": 0.973}, {"measurement": "normalized growth", "setting": "S. cerevisiae deletion strains, locus YOR070C, strain gyp1, stronger effect = lower value", "result": 0.959}, {"measurement": "normalized growth", "setting": "S. cerevisiae deletion strains, locus YOR080W, strain dia2, stronger effect = lower value", "result": 0.995}, {"measurement": "normalized growth", "setting": "S. cerevisiae deletion strains, locus YOR083W, strain WHI5, stronger effect = lower value", "result": 0.915}, {"measurement": "normalized growth", "setting": "S. cerevisiae deletion strains, locus YOR106W, strain vam3, stronger effect = lower value", "result": 0.944}, {"measurement": "normalized growth", "setting": "S. cerevisiae deletion strains, locus YOR136W, strain idh2, stronger effect = lower value", "result": 0.961}, {"measurement": "normalized growth", "setting": "S. cerevisiae deletion strains, locus YOR144C, strain elg1, stronger effect = lower value", "result": 0.958}, {"measurement": "normalized growth", "setting": "S. cerevisiae deletion strains, locus YOR184W, strain ser1, stronger effect = lower value", "result": "0.719 (active)"}, {"measurement": "normalized growth", "setting": "S. cerevisiae deletion strains, locus YOR231W, strain MKK1, stronger effect = lower value", "result": 0.955}, {"measurement": "normalized growth", "setting": "S. cerevisiae deletion strains, locus YOR265W, strain rbl2, stronger effect = lower value", "result": 0.985}, {"measurement": "normalized growth", "setting": "S. cerevisiae deletion strains, locus YOR270C, strain vph1, stronger effect = lower value", "result": 0.844}, {"measurement": "normalized growth", "setting": "S. cerevisiae deletion strains, locus YOR290C, strain snf2, stronger effect = lower value", "result": 0.898}, {"measurement": "normalized growth", "setting": "S. cerevisiae deletion strains, locus YOR316C, strain cot1, stronger effect = lower value", "result": 0.98}, {"measurement": "normalized growth", "setting": "S. cerevisiae deletion strains, locus YPL051W, strain arl3, stronger effect = lower value", "result": 0.921}, {"measurement": "normalized growth", "setting": "S. cerevisiae deletion strains, locus YPL055C, strain LGE1, stronger effect = lower value", "result": 0.871}, {"measurement": "normalized growth", "setting": "S. cerevisiae deletion strains, locus YPL078C, strain atp4, stronger effect = lower value", "result": "0.887 (active)"}, {"measurement": "normalized growth", "setting": "S. cerevisiae deletion strains, locus YPL106C, strain sse1, stronger effect = lower value", "result": 1}, {"measurement": "normalized growth", "setting": "S. cerevisiae deletion strains, locus YPL240C, strain hsp82, stronger effect = lower value", "result": 0.987}, {"measurement": "normalized growth", "setting": "S. cerevisiae deletion strains, locus YPL241C, strain CIN2, stronger effect = lower value", "result": 0.986}, {"measurement": "normalized growth", "setting": "S. cerevisiae deletion strains, locus YPL256C, strain CLN2, stronger effect = lower value", "result": 0.927}, {"measurement": "normalized growth", "setting": "S. cerevisiae deletion strains, locus YPR119W, strain clb2, stronger effect = lower value", "result": 0.979}, {"measurement": "normalized growth", "setting": "S. cerevisiae deletion strains, locus YPR141C, strain kar3, stronger effect = lower value", "result": 0.951}, {"measurement": "normalized growth", "setting": "S. cerevisiae deletion strains, locus YPR163C, strain tif3, stronger effect = lower value", "result": 0.927}, {"measurement": "normalized growth", "setting": "S. cerevisiae deletion strains, locus YPR167C, strain met16, stronger effect = lower value", "result": 0.972}, {"measurement": "normalized growth", "setting": "S. cerevisiae deletion strains, strain wtn01, stronger effect = lower value", "result": 0.964}, {"measurement": "normalized growth", "setting": "S. cerevisiae strains, strain wild type, stronger effect = lower value", "result": 0.942}]}
